Measured values reported in PubChem BioAssay (EPA / NIEHS).
Several values for one entry are separate records, joined by “and”; a condition that tells them apart may be missing. Equal entries are not always repeated. Inconclusive results are not listed. Where a structure was tested more than once in an assay, its records may differ in their call. Activity calls are given as the source filed them. Rule for the calls, unless noted: active = hit-call score of the fitted dose curve at least 0.9, where 1 is the maximum; inconclusive = response in the unintended direction; inactive = score below 0.9.

Assays:
[1] = tested on: Sodium/Iodide Symporter (NIS), SLC5A5 (gene 6528); test: CPHEA_Stoker_NIS_Inhibition_RAIU: CPHEA's Radioactive Iodide Uptake (RAIU) Assay for Sodium/Iodide Symporter (NIS) Inhibition, Stoker and Laws Labs (AID 2283841)
Procedure, shortened: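 HEK293T cells stably expressing human NIS (hNIS-HEK293T-EPA) were exposed to test chemicals at 0.001–100uM (0.5% final DMSO) with 125I at a final 329pM in HBSS/10mM HEPES pH 7.4. After 2 hours at room temperature and ice-cold washes, intracellular 125I was counted as CPM and normalized to DMSO wells.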

[2] = CEETOX_H295R_OHPREG_noMTC: CeeTox H295R High-throughput Steroidogenesis Assay for OH-Pregnenolone (OHPREG), maximum tolerated concentration (MTC) filtered results only (AID 2283912; active = hit-call score of the fitted dose curve at least 0.9, where 1 is the maximum; inactive = score below 0.9); details: actives raise or lower the signal
Procedure, shortened: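 H295R; 10 uM forskolin 48 h pre-stim; test cpd in DMSO (0.1% final) 48 h; media MTBE-extracted, HPLC-MS/MS for OH-pregnenolone; bidirectional fit vs DMSO; no MTC (MTT) filtering.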

[3] = CEETOX_H295R_OHPROG_noMTC: CeeTox H295R High-throughput Steroidogenesis Assay for OH-Progesterone (OHPROG), maximum tolerated concentration (MTC) filtered results only (AID 2283914; active = hit-call score of the fitted dose curve at least 0.9, where 1 is the maximum; inactive = score below 0.9); details: actives raise or lower the signal
Procedure, shortened: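 Medium hormone measured by reverse-phase C18 HPLC with positive electrospray MS/MS after MTBE liquid-liquid extraction. Cells had 48 h forskolin (10 uM) prestimulation, then 48 h chemical dosing. Gain or loss of signal fitted relative to DMSO baseline.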

[4] = CEETOX_H295R_ANDR_noMTC: CeeTox H295R High-throughput Steroidogenesis Assay for Androstenedione (ANDR), maximum tolerated concentration (MTC) filtered results only (AID 2283915; active = hit-call score of the fitted dose curve at least 0.9, where 1 is the maximum; inactive = score below 0.9); details: actives raise or lower the signal
Procedure, shortened: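 Androstenedione secreted into medium was measured by LC-MS/MS after MTBE extraction. Human adrenal H295R cells received 10 uM forskolin for 48 h before 48 h chemical exposure (0.1% DMSO). Gain or loss fitted against DMSO, including concentrations above the MTT-derived MTC.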

[5] = CEETOX_H295R_ESTRADIOL_noMTC: CeeTox H295R High-throughput Steroidogenesis Assay for Estradiol, maximum tolerated concentration (MTC) filtered results only (AID 2283919; active = hit-call score of the fitted dose curve at least 0.9, where 1 is the maximum; inactive = score below 0.9); details: actives raise or lower the signal
Procedure, shortened: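 Readout: dansyl-derivatized estradiol quantified by LC-MS/MS in medium from H295R cells dosed 48 h (0.1% DMSO) following 48 h forskolin (10 uM) prestimulation. Gain or loss of signal fitted against DMSO; no MTC filtering applied.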

[6] = CEETOX_H295R_PROG_noMTC: CeeTox H295R High-throughput Steroidogenesis Assay for Progesterone (PROG), maximum tolerated concentration (MTC) filtered results only (AID 2283920; active = hit-call score of the fitted dose curve at least 0.9, where 1 is the maximum; inactive = score below 0.9); details: actives raise or lower the signal
Procedure, shortened: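 Readout: medium progesterone by MTBE extraction, reverse-phase C18 HPLC, ESI-positive MS/MS. Human H295R cells, 10 uM forskolin pretreatment 48 h, chemical 48 h in 0.1% DMSO. Gain or loss fitted against DMSO baseline.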

[7] = CEETOX_H295R_ESTRONE_noMTC: CeeTox H295R High-throughput Steroidogenesis Assay for Estrone, maximum tolerated concentration (MTC) filtered results only (AID 2283921; active = hit-call score of the fitted dose curve at least 0.9, where 1 is the maximum; inactive = score below 0.9); details: actives raise or lower the signal
Procedure, shortened: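 Estrone in spent medium, quantified by tandem MS following dansyl chloride derivatization, after 48 h chemical exposure (0.1% DMSO) of forskolin-prestimulated (10 uM, 48 h) H295R cells; concentrations not MTC-filtered, bidirectional fit against DMSO.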

[8] = CEETOX_H295R_TESTO_noMTC: CeeTox H295R High-throughput Steroidogenesis Assay for Testosterone (TESTO), maximum tolerated concentration (MTC) filtered results only (AID 2283924; active = hit-call score of the fitted dose curve at least 0.9, where 1 is the maximum; inactive = score below 0.9); details: actives raise or lower the signal
Procedure, shortened: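 Medium testosterone, measured by HPLC-MS/MS after liquid-liquid extraction, was fitted in both directions relative to DMSO without MTC filtering. Adrenal H295R cells received 48 h chemical exposure (0.1% DMSO final) after 48 h forskolin (10 uM) prestimulation; viability by MTT.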

[9] = target: human Thyroid hormone Receptor alpha (TRa), THRA (gene 7067) (UniProt P10827); test: ATG_hTRa_XSP2: Attagene TRANS-FACTORIAL Multi-Species (XSP2) HepG2 Assay for human Thyroid hormone Receptor alpha (TRa) (AID 2283838)
Procedure, shortened: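 Reporter transcripts were read by RT-PCR with fluorescent primer extension, HpaI digestion and capillary electrophoresis. These came from HepG2 cells carrying multiplexed TRa-Gal4 TRANS constructs, harvested 24 hours after dosing. The medium also held 6-alpha-fluorotestosterone (3 nM) and norgestrel (1.5 nM), and increases were fitted against DMSO.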

[10] = target: frog Thyroid hormone Receptor alpha (TRa), thra-a (gene 397942) (UniProt P15204); test: ATG_frTRa_XSP2: Attagene TRANS-FACTORIAL Multi-Species (XSP2) HepG2 Assay for frog Thyroid hormone Receptor alpha (TRa) (AID 2283839);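 for AC50: AC50 reflects induction of frog TRa-driven reporter mRNA above DMSO baseline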
Procedure, shortened: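 Frog thyroid receptor alpha was tested as an exogenous NR-Gal4 fusion in transiently transfected HepG2 cells. After 24 h chemical treatment, reporter mRNA induction was quantified by RT-PCR and capillary electrophoresis, with gain-of-signal analysed relative to DMSO.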

[11] = target: human Thyroid hormone Receptor beta (TRb), THRB (gene 7068) (UniProt P10828); test: ATG_hTRb_XSP2: Attagene TRANS-FACTORIAL Multi-Species (XSP2) HepG2 Assay for human Thyroid hormone Receptor beta (TRb) (AID 2283840);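 note: actives raise reporter mRNA so potency reflects agonist-like gain of signal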
Procedure, shortened: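 In this cell-based multiplex, HepG2 liver cells carrying transfected GAL4-UAS reporter constructs are exposed to chemical for 24 hours, then reporter transcripts are measured by RT-PCR with capillary electrophoresis, scored as gain of signal against DMSO.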

PGR (gene 5241) [12] = target: PGR (gene 5241) (UniProt P06401); test: TOX21_PR_BLA_Followup_Antagonist_ratio: Tox21 HEK293 Progesterone Receptor (PR) Antagonism Beta-lactamase Follow-Up Assay, Ratio (AID 2283934);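 note: PR-UAS-bla HEK293T cells stimulated with 1 nM R5020 agonist for 16 hr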
Procedure, shortened: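 Cells are plated, rested 6 hr, then dosed with test compound in DMSO and challenged with 1 nM promegestone. After 16 hr incubation, substrate loading for 2 h at room temperature precedes fluorescence reading; viability is measured in the same wells.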

[13] = TOX21_PR_BLA_Followup_Agonist_viability: Viability Assessment in the Tox21 HEK293 Progesterone Receptor (PR) Agonism Beta-lactamase Follow-Up Assay (AID 2283935);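 note: signal loss means lower viability so actives are cytotoxic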
Procedure, shortened: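 Cells were plated in medium with 2% charcoal-stripped FBS and rested 6 hr. Compounds in DMSO were then added for 16 hr at 37C, followed by the FRET substrate step and CellTiter-Glo luminescence after 30 min.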

[14] = TOX21_PR_BLA_Followup_Antagonist_viability: Viability Assessment in the Tox21 HEK293 Progesterone Receptor (PR) Antagonism Beta-lactamase Follow-Up Assay (AID 2283936);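 note: cells exposed to compound with R5020 agonist for 16 h; hits lower the luminescence signal meaning cytotoxicity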
Procedure, shortened: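 PR-UAS-bla HEK293T cells in medium with 2% charcoal-stripped FBS were treated with compounds plus R5020 for 16 hr at 37C. After the beta-lactamase read, CellTiter-Glo was added to the same wells and luminescence read after 30 min at room temperature.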

PGR (gene 5241) [15] = target: PGR (gene 5241) (UniProt P06401); test: TOX21_PR_LUC_Followup_Antagonist: Tox21 HEK293 Progesterone Receptor (PR) Antagonism Luciferase Follow-Up Assay (AID 2283938);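 note: curve fitted upward as signal gain over DMSO baseline despite antagonist label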
Procedure, shortened: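 A follow-up to the PR bla screen using HEK293-PR-A-luc cells, multiplexed with cell viability to flag cytotoxicity. Reporter luminescence after 16 h compound exposure was analysed relative to DMSO.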

[16] = TOX21_PR_LUC_Followup_Antagonist_viability: Viability Assessment in the Tox21 HEK293 Progesterone Receptor (PR) Antagonism Luciferase Follow-Up Assay (AID 2283940)
Procedure, shortened: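 HEK293-PR-A-luc, 3,000 cells/well; 5 h at 37C/0% CO2; compound pin transfer; 16 h incubation; CellTiter-Glo ATP luminescence, signal loss = cytotoxicity.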

[17] = TOX21_PR_LUC_Followup_Agonist_viability: Viability Assessment in the Tox21 HEK293 Progesterone Receptor (PR) Agonism Luciferase Follow-Up Assay (AID 2283941);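 note: loss of signal means cytotoxicity so actives lower viability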
Procedure, shortened: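 Multiplexed viability endpoint of the PR agonist luciferase follow-up: HEK293-PR-A-luc cells treated 16 h at 37C, with viability scored as decrease in CellTiter-Glo ATP signal.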

PGR (gene 5241) [18] = target: PGR (gene 5241) (UniProt P06401); test: TOX21_PR_BLA_Followup_Agonist_ratio: Tox21 HEK293 Progesterone Receptor (PR) Agonism Beta-lactamase Follow-Up Assay, Ratio (AID 2283933)
Procedure, shortened: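 Cells were seeded and held 6 hr before compound addition, exposed for 16 hr at 37C, then given FRET substrate for 2 hr at room temperature. Agonism was scored from the blue/green substrate cleavage ratio against DMSO controls.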

PGR (gene 5241) [19] = target: PGR (gene 5241) (UniProt P06401); test: TOX21_PR_LUC_Followup_Agonist: Tox21 HEK293 Progesterone Receptor (PR) Agonism Luciferase Follow-Up Assay (AID 2283937; active = hit-call score of the fitted dose curve at least 0.9, where 1 is the maximum; inactive = score below 0.9)
Procedure, shortened: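 Seed HEK293-PR-A-luc cells, wait 5 h, add compounds in DMSO, incubate 16 h at 37C, add ONE-Glo, read luminescence after 30 min. Activity is increase over DMSO controls; run with a viability counter-screen.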

[20] = target: Thyroid hormone receptor alpha (Rattus norvegicus) + Thyroid hormone receptor beta (Rattus norvegicus) (UniProt P18113+P63059); test: TOX21_TR_LUC_GH3_Antagonist_Followup: Tox21 GH3 Thyroid Hormone Receptor Antagonism Luciferase Follow-Up Assay (AID 2283942)
Procedure, shortened: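 Luminescence read-out (ONE-Glo, 30 min at room temperature) in GH3 reporter cells challenged with 1.0 nM T3 final. Compounds ran at 92 uM to 5nM over 15 concentrations for 24 h; DMSO served as negative control and baseline.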

human Thyroid hormone Receptor beta (TRb), THRB (gene 7068), sequence (P10828 whole entry, looked up, the tested form may be a part): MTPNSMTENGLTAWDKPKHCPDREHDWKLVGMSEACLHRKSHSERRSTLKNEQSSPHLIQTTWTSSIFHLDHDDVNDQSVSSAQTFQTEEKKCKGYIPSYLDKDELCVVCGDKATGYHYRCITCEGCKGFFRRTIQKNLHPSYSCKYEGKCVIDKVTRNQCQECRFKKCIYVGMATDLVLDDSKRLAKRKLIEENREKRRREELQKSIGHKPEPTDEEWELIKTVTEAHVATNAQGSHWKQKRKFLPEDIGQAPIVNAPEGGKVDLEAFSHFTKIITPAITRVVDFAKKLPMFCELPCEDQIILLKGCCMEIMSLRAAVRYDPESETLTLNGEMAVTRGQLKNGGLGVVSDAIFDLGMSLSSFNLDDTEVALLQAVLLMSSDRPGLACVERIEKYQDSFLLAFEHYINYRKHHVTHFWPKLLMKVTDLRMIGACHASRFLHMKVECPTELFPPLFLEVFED
frog Thyroid hormone Receptor alpha (TRa), thra-a (gene 397942), sequence (P15204 whole entry, looked up, the tested form may be a part): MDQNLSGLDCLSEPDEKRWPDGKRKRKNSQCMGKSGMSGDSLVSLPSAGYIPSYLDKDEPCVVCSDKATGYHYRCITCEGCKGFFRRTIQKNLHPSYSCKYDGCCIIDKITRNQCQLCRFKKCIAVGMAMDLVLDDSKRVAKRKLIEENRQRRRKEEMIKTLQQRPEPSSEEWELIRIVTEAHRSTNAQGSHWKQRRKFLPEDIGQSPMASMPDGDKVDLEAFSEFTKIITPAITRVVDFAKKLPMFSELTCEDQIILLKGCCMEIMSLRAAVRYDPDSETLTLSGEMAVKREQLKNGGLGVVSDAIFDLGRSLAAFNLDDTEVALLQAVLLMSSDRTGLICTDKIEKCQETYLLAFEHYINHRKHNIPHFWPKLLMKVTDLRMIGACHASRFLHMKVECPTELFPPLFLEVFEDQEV
PGR (gene 5241), sequence (P06401 whole entry, looked up): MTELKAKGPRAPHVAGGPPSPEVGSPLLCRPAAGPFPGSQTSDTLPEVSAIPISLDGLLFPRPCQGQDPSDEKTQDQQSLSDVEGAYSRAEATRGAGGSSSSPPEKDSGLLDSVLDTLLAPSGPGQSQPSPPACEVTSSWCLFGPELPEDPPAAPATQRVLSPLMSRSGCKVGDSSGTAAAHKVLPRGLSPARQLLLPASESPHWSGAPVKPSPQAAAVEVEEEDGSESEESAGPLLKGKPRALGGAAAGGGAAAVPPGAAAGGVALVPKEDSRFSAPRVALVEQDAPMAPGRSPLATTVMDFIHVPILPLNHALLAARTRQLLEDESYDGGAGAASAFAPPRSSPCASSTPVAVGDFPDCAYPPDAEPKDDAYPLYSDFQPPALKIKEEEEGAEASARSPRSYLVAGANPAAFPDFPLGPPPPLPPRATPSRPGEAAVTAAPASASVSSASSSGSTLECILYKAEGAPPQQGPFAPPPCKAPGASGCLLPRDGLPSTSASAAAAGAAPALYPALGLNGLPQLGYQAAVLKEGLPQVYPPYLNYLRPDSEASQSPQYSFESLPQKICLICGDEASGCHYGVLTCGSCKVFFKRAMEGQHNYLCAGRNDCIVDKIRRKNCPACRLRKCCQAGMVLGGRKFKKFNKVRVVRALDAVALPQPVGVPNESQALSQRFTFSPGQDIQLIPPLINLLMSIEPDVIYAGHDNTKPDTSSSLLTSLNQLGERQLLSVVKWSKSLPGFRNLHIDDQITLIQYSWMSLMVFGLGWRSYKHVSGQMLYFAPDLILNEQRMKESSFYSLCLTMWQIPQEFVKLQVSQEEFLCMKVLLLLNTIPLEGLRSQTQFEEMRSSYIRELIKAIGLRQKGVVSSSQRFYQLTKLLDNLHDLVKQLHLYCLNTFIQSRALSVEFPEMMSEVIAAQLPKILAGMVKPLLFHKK
human Thyroid hormone Receptor alpha (TRa), THRA (gene 7067), sequence (P10827 whole entry, looked up, the tested form may be a part): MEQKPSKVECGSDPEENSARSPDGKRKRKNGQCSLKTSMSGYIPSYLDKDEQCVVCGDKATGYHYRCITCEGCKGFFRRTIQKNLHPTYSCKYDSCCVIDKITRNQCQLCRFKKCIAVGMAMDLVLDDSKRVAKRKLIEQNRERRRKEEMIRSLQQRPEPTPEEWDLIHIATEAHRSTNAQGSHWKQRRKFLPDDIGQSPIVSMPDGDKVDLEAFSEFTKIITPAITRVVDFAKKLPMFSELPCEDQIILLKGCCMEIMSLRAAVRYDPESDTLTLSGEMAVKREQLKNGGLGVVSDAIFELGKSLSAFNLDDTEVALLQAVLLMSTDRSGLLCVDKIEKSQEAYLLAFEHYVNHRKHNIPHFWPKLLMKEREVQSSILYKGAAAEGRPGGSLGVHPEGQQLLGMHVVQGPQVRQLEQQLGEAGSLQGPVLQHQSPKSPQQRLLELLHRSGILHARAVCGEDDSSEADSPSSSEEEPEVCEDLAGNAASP

SMILES: COC(=O)c1c(C(F)F)nc(C(F)(F)F)c(C2=NCCS2)c1CC(C)C
- outcome [1]: inactive
- outcome [2]: inactive
- AC50 [3]: 7.98 µM (active)
- outcome [4]: inactive
- outcome [5]: inactive
- AC50 [6]: 13.8 µM (active)
- outcome [7]: inactive
- outcome [8]: inactive

SMILES: CC1(C)C(C=C(Cl)Cl)C1C(=O)OC(C#N)c1cccc(Oc2ccccc2)c1 (centres undefined)
- outcome [9]: inactive
- outcome [10]: inactive
- outcome [11]: inactive
- outcome [1]: inactive

SMILES: CCOP(=S)(OCC)Oc1nc(Cl)n(C(C)C)n1
- outcome [1]: inactive

SMILES: CCOP(=O)(OCC)Oc1nc(Cl)c(Cl)cc1Cl
- outcome [1]: inactive

SMILES: CCCCOCN(C(=O)CCl)c1c(CC)cccc1CC
- outcome [1]: inactive

SMILES: N#Cc1c[nH]cc1-c1cccc2c1OC(F)(F)O2
- AC50 [9]: 100 µM (active)
- outcome [9]: inactive
- AC50 [10]: 100 µM (active) and 60.7 µM (active)
- outcome [11]: inactive
- outcome [1]: inactive
- AC50 (PGR (gene 5241) [12]): 2.42 µM (active)
- outcome [13]: inactive
- outcome [14]: inactive
- AC50 (PGR (gene 5241) [15]): 7.11 µM (active)
- outcome [16]: inactive
- outcome [17]: inactive

SMILES: O=C(Nc1ccccc1-c1ccc(Cl)cc1)c1cccnc1Cl
- outcome [1]: inactive

SMILES: CC1(C)CCC(=Cc2ccc(Cl)cc2)C1(O)Cn1cncn1 (centres undefined)
- outcome [9]: inactive
- outcome [10]: inactive
- outcome [11]: inactive
- outcome (PGR (gene 5241) [18]): inactive
- outcome (PGR (gene 5241) [12]): inactive
- outcome [13]: inactive
- outcome [14]: inactive
- outcome (PGR (gene 5241) [19]): inactive
- outcome (PGR (gene 5241) [15]): inactive
- outcome [16]: inactive
- outcome [17]: inactive

SMILES: CC1(C)CON(Cc2ccccc2Cl)C1=O
- outcome [1]: inactive

SMILES: CCNP(=S)(OC)O/C(C)=C/C(=O)OC(C)C (centres undefined)
- outcome [1]: inactive

SMILES: COc1ccc(-c2ccccc2)cc1NNC(=O)OC(C)C
- AC50 [1]: 50 µM (active)

SMILES: CCOc1cc(C(C)(C)C)ccc1C1COC(c2c(F)cccc2F)=N1 (centres undefined)
- AC50 [1]: 1.21 µM (active)

SMILES: C=C(C)CN(CC)c1c([N+](=O)[O-])cc(C(F)(F)F)cc1[N+](=O)[O-]
- outcome [9]: inactive
- outcome [10]: inactive
- outcome [11]: inactive
- AC50 [1]: 5.45 µM (active)

SMILES: CC(C)NC(=O)N1CC(=O)N(c2cc(Cl)cc(Cl)c2)C1=O
- outcome [9]: inactive
- outcome [10]: inactive

SMILES: Cc1c(COC(=O)[C@@H]2[C@H](/C=C(\Cl)C(F)(F)F)C2(C)C)cccc1-c1ccccc1
- outcome [9]: inactive
- outcome [10]: inactive

SMILES: CO/N=C(/C1=NOCCO1)c1ccccc1Oc1ncnc(Oc2ccccc2Cl)c1F
- AC50 [1]: 9.92 µM (active)
- AC50 [20]: 16.5 µM (active)

SMILES: CSC(=O)c1c(C(F)F)nc(C(F)(F)F)c(C(=O)SC)c1CC(C)C
- outcome [11]: inactive
- outcome [1]: inactive
